From PubChem BioAssay AID1852 (Sanford-Burnham Center for Chemical Genomics, 2009) come the findings set out here.

Screen size: about 2,500 compounds; about 1,100 (44%) were called active. So high a share suggests a set chosen from earlier hits. This is one part of the list. Unmarked numbers belong to inactive results.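 How the source made its calls: active means inhibition above 50% at 4 µM in the single-point screen; inactive means inhibition of 50% or less.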

The assay can be described thus: blockers of TNF-a NF-kB luciferase induction – cell-based, HEK293T NF-kB-Luc, luminescence, selectivity assay for NOD1/NOD2 signaling inhibitor project, primary screen (AID 1852). To be noted: TNF-a induced, 14 h, at 4 µM, active compounds read high.
With `CN(C)S(=O)(=O)c1ccc(-c2csc(N/N=C/c3ccco3)n2)cc1`, the inhibition was 99.8% (active). For `Oc1c(CN2CCN(c3ccc(F)cc3)CC2)cc(Cl)c2cccnc12` the value was 17.1%; for `COc1ccc(NS(=O)(=O)c2ccc(N/N=C(\C)c3ccncc3)c([N+](=O)[O-])c2)cc1`, 51.9% (active). Consider `Cc1ccc(NC(=O)c2cc3c(s2)CCCC3)cc1S(=O)(=O)Nc1ccccc1Cl`, for which the inhibition is 69.1% (active).

For the molecule `Cc1ccc(N=Nc2ccc(O)c3ncccc23)cc1C`, the inhibition was 105% (active).

In the case of `NC(=S)n1[nH]c(-c2ccc([N+](=O)[O-])cc2)c(N=Nc2cccc([N+](=O)[O-])c2)c1=O`, the inhibition was 86.6% (active). For `Oc1c(N=NC(=S)Nc2ccccc2F)c2ccccc2n1Cc1ccccc1F` the value was 7.6%.

As to `Cc1ccc(NC(=O)Nc2cccc([N+](=O)[O-])c2)cc1F`, the inhibition is -50.5%. Consider `COc1cc(/C=C(/C(=O)c2cccs2)c2nc3ccccc3[nH]2)ccc1O`, for which the inhibition is 31.5%. As to `CC1C/C(=C\c2cccnc2)C(=O)/C(=C/c2cccnc2)C1` (stereo unspecified), the inhibition was 109% (active). Then `CCN1C(=O)C(CC(=O)Nc2cccc(C(C)=O)c2)S/C1=N\c1ccccn1` (stereo unspecified), with -2.9%. As to `CC(C(=O)Nc1cccc([N+](=O)[O-])c1)N(c1ccccc1)S(C)(=O)=O` (stereo unspecified), the inhibition was -12.9%. Then `O=C(Nc1ccc(OC(F)F)cc1)Nc1cccc(C(F)(F)F)c1`, with 14.2%; and `O=S(=O)(Nc1nc2ccccc2nc1Cl)c1ccc(Br)cc1`, with 20.8%; and `CN(C)S(=O)(=O)c1cccc(NC(=S)Nc2cccc3cnccc23)c1`, with 62.5% (active).

As to `O=C(Nc1nnc(-c2ccc3c(c2)CCCC3)o1)c1ccccc1`, the inhibition is 106% (active). For `O=S(=O)(Nc1nc2ccccc2nc1Nc1ccc2c(c1)OCO2)c1ccc(F)cc1` the value was 18%; for `C[C@@H](C(=O)NCc1ccccn1)[C@H]1C[C@]1(C)[C@H](NC(=O)OCc1ccccc1)c1ccccc1`, -9%; for `Nc1nn2c(-c3ccccc3)cc(=O)[nH]c2c1N=Nc1ccc(O)cc1`, -17.5%. For the molecule `CCOC(=O)N1CCN(C(=O)c2ccc(Cn3c(=S)[nH]c4ccc(Br)cc4c3=O)cc2)CC1`, the inhibition was 43.2%. With `Cc1ccc(-n2[nH]c3c4c(ccc3c2=O)C(=O)c2ccccc2C4=O)cc1`, the inhibition is 99.4% (active).

As to `COc1ccc(-c2cc(C(F)(F)F)nc(S(=O)(=O)CCCC(=O)Nc3cccc(O)c3)n2)cc1OC`, the inhibition was 81.5% (active). For `Cc1cc(C)nc(Sc2ccc([N+](=O)[O-])cc2[N+](=O)[O-])n1` the value was -34.5%; for `Cc1sc2ncnc(N3CCC(C(=O)N(C)CC(=O)Nc4ccccc4Cl)CC3)c2c1C`, 50.3% (active). Consider `Cc1ccc(-c2nnc(Sc3nc4ccccc4o3)c3ccccc23)cc1`, for which the inhibition was -46.1%. For `COc1ccc(C(=O)N/N=C/c2ccc(OC(=O)c3cccc4ccccc34)c([N+](=O)[O-])c2)cc1`, the inhibition is 41.6%. Then `O=C(O)c1ccc(S(=O)(=O)/N=C2\C=C(Nc3ccccc3F)C(=O)c3ccccc32)cc1`, with 89.6% (active); and `COc1cc(/C=N/NC(=O)c2ccc(-c3ccccc3)cc2)cc(OC)c1OC`, with 63.8% (active). Then `COc1ccc(NS(=O)(=O)c2ccc(-c3coc(C)n3)cc2)cc1OC`, with 47.8%. In the case of `COc1ccc(C(=O)/C(C#N)=N/Nc2cccc([N+](=O)[O-])c2)cc1`, the inhibition is 87.9% (active).

`CNc1nc(-c2ccc3c(c2)CCN3S(=O)(=O)c2ccccc2)c(C)s1`: the inhibition was 79.2% (active). Turning to `CCC(C)Cn1c(C)nc2ccccc21` (stereo unspecified), the inhibition was 28%. Take `CC1Cc2cc(-c3csc(NC(=O)Cc4cccs4)n3)ccc2N1S(C)(=O)=O` (stereo unspecified): the inhibition was 60.6% (active). For `Cc1cccc(C(=O)Nc2sc3c(c2C(=O)O)CCCC3)c1` the value was -8.5%.

For the molecule `COc1cc([N+](=O)[O-])ccc1-c1ccc(/C=N/NC(=O)c2ccccc2O)o1`, the inhibition was 0.6%. For `CCc1ccc(-c2nc(CSCC(=O)N3CCN(c4ccccn4)CC3)c(C)o2)cc1` the value was 73.1% (active).

As for `C=CCNC(=S)N/N=C(\C)c1ccccn1`, the inhibition was 111% (active). As to `COc1cc(/C=C2/SC(=Nc3ccc(O)cc3)NC2=O)ccc1O`, the inhibition was 89.8% (active). `Cc1ccc(S(=O)(=O)Nc2ccccc2C(=O)Nc2nc(-c3ccc(F)cc3)cs2)cc1`: the inhibition is 79.9% (active).

`Cc1onc(-c2ccccc2Cl)c1C(=O)Nc1nnc(-c2ccc(Br)cc2)s1`: the inhibition was -22.4%. As to `COc1cc(/C=C2\CCC/C(=C\c3ccc(O)c(OC)c3)C2=O)ccc1O`, the inhibition is 9.3%. Then `Cc1ccc(S(=O)(=O)/C(=C/Cl)NC(=O)c2ccccc2)cc1`, with 11.6%; and `COc1ccc(C(=O)N/N=C(\c2ccccc2)c2ccccn2)cc1`, with 46.3%; and `Cc1ccc(NC(=O)Cc2ncc(C(F)(F)F)cc2Cl)cc1Cl`, with -15.6%.

Take `O=C(Nc1ccc2nc3n(c(=O)c2c1)CCCCC3)c1c(F)ccc([N+](=O)[O-])c1F`: the inhibition was 94.6% (active). Take `Cc1nc(N2CCN(c3ccccn3)CC2)c2c(C)c(C(=O)N3CCN(c4ccc(F)cc4)CC3)sc2n1`: the inhibition was -51.2%. Then `COc1ccc(OC)c(S(=O)(=O)Nc2ccc(O)c3ccccc23)c1`, with 62.6% (active); and `O=[N+]([O-])c1ccc(O)c(-c2cc(C(F)(F)F)nc(-c3ccccc3)n2)c1`, with 93.6% (active); and `COc1ccc(O)c(-c2[nH]ncc2C(=O)c2ccccc2)c1`, with 9.4%.

With `O=C(CCl)N=c1sccn1Cc1ccccc1Cl`, the inhibition was 48.8%.

With `COc1ccc(Cc2nc3ccc(C(=O)N4CCN(C)C(C)C4)cc3o2)cc1OC` (stereo unspecified), the inhibition was 45.4%. Regarding `COc1ccc(NC(=S)NC(NC(=O)c2ccc(Cl)cc2Cl)C(Cl)(Cl)Cl)c([N+](=O)[O-])c1` (stereo unspecified), the inhibition is 34.9%. On to `COc1ccc(C(=O)Nc2ccccc2C(=O)N/N=C/c2ccccn2)cc1OC`, for which the inhibition was 102% (active).

As for `O=S(=O)(Nc1cccc2ncccc12)c1cccs1`, the inhibition is 98.1% (active). Turning to `O=C(CSc1n[nH]c(-c2ccccn2)n1)Nc1cccc(Cl)c1`, the inhibition is 81.4% (active). With `CCCCCc1cc(O)c2c(C)cc(=O)oc2c1`, the inhibition was 71.7% (active).

For `Cc1ccc(-c2nn(-c3ccccc3)cc2/C=N/NC(=O)c2ccc(Br)o2)cc1`, the inhibition was 95.5% (active).

Turning to `O=[N+]([O-])c1ccc(Oc2cccc(F)c2)c2ccncc12`, the inhibition is 42.3%. For `Cn1ncc([N+](=O)[O-])c1C(=O)Nc1ccc(-c2ccccc2)cc1` the value was -39.7%; for `CCCCCCCC[n+]1cccc2c3ccccc3ccc21`, 83.6% (active).

For the molecule `CC(=O)Nc1nc(C)c(-c2csc(Nc3cccc([N+](=O)[O-])c3)n2)s1`, the inhibition was 24.8%.
